According to PubChem BioAssay (NCATS):
Results filed as inconclusive are left out. Calls of active or inactive are those of the source. Unless noted, the call rests on the fitted dose curve; in most records, active means well fitted curve in the direction sought with a large enough effect; inconclusive means small, poorly fitted or top-dose-only effect, or another doubt; inactive means no such curve, though single readings can be large; an effect the other way counts as inactive or inconclusive.

Key:
[1] = Cytometric Cell-Based qHTS for Inhibitors of the mTORC1 Signaling Pathway in MEF (Tsc2-/-, p53-/-) Cells (AID 2660);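 further: Tsc2 and p53 null MEFs carrying empty vector with compound for 24 h; percent of cells above a phospho-rpS6 to PI ratio cutoff in each well; series mostly up to about 38 µM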
Summary of the method: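 Cells are plated, treated with compound for 24 hrs at 37 degree Celsius, then fixed, blocked and immunostained for phospho-rpS6 Ser235/236. Propidium iodide counterstain follows. Per-well % positive cells is derived from the PI-normalized phospho-S6 signal.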

[2] = High Content Imaging Cell-Based qHTS for Inhibitors of the mTORC1 Signaling Pathway in MEF (Tsc2-/-, p53-/-) Cells (AID 2666);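 further: percent of cells scored positive for phospho-rpS6 Ser235/236 immunostaining by imaging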
Summary of the method: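 Cells were plated, dosed with compound after 24 hrs, and incubated another 24 hrs at 37 degree Celsius. Fixed cells were immunostained for phospho-rpS6 Ser235/236 and counterstained, and the normalized signal was scored as % active cells against rapamycin and DMSO controls.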

[3] = High Content Imaging Cell-Based qHTS for Inhibitors of the mTORC1 Signaling Pathway in MEF Cells (AID 2667);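 further: Tsc2-/- p53-/- MEFs stably re-expressing wild-type Tsc2 exposed 24 h; series mostly up to about 38 µM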
Summary of the method: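 Immunofluorescence for rpS6 phosphorylation in MEFs of Tsc2-/-, p53-/- background rescued with WT Tsc2. Compound exposure lasted 24 hrs. Inhibition was scored against rapamycin-treated control wells.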

[4] = Cytometry Cell-Based qHTS for Inhibitors of the mTORC1 Signaling Pathway in MEF cells (AID 2668);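 further: Tsc2-/- p53-/- mouse embryonic fibroblasts stably re-expressing wild-type Tsc2; percent cells positive for phospho-rpS6 Ser235/236 relative to propidium iodide stain; series mostly up to about 38 µM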
Summary of the method: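 Tsc2-/-, p53-/- MEFs re-expressing WT Tsc2; cpd 24 hrs, 37 degree Celsius; PFA fix, Alexa-488 p-rpS6 (Ser235/236) Ab 2 hrs RT, PI counterstain; Acumen 488nm scan; p-S6/PI ratio → % positive cells; PI count = viability.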

[5] = Validation screen for small molecules that induce DNA re-replication in MCF 10A normal breast cells (AID 463097); further: nearly all actives have a fitted effect of over 60% in size
Summary of the method: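 Image-based qHTS: normal breast cells are incubated with compound for 48 hr, stained with Hoechst, and scanned for total nuclear fluorescence. Compounds raising the fraction of nuclei with elevated DNA content count as re-replication inducers.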

[6] = target: Ubiquitin carboxyl-terminal hydrolase 2 (Homo sapiens) (UniProt O75604); assay: qHTS Validation Assay for Inhibitors of Ubiquitin-specific Protease USP2a Using CHOP2 as the Reporter (AID 463106)
Ubiquitin carboxyl-terminal hydrolase 2 (Homo sapiens), sequence (O75604 whole entry, looked up): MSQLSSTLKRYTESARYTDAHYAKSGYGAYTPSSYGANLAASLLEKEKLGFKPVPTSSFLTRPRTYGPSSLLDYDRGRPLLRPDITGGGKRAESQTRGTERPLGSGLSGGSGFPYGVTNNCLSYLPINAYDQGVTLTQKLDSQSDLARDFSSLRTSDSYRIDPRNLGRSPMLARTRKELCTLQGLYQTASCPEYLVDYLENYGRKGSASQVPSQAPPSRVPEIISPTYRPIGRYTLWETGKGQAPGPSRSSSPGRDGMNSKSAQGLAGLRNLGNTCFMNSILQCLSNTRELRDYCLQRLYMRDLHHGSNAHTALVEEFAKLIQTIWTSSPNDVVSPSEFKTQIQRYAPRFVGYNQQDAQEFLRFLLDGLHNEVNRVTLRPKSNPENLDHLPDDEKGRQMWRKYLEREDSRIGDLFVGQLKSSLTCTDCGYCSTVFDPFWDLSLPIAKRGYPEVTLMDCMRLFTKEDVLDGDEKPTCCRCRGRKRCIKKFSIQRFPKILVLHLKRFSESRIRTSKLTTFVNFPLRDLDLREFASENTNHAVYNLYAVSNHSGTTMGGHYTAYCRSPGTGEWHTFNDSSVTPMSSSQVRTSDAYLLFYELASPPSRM
Summary of the method: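 10nM USP2 core + cpd, 30min RT; add 25nM Ub-CHOP2/25nM substrate; 60min RT; FI 485/531nm. Buffer Tris pH 8.0, CaCl2, BME, CHAPS. Norm. to NEM = 100% inhibition; time-zero read flags fluorescent artifacts.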

[7] = target: DNA polymerase III PolC-type (Bacillus subtilis (strain 168)) (UniProt P13267); assay: qHTS Validation Assay for the Inhibitors of DNA Replication in Gram-Positive Bacteria (AID 485295);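 further: reconstituted holoenzyme with PolC plus beta clamp SSB and primase; PicoGreen fluorescence of double-stranded DNA made on primed circular M13 template; series mostly up to about 57 µM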
DNA polymerase III PolC-type (Bacillus subtilis (strain 168)), sequence (P13267 whole entry, looked up): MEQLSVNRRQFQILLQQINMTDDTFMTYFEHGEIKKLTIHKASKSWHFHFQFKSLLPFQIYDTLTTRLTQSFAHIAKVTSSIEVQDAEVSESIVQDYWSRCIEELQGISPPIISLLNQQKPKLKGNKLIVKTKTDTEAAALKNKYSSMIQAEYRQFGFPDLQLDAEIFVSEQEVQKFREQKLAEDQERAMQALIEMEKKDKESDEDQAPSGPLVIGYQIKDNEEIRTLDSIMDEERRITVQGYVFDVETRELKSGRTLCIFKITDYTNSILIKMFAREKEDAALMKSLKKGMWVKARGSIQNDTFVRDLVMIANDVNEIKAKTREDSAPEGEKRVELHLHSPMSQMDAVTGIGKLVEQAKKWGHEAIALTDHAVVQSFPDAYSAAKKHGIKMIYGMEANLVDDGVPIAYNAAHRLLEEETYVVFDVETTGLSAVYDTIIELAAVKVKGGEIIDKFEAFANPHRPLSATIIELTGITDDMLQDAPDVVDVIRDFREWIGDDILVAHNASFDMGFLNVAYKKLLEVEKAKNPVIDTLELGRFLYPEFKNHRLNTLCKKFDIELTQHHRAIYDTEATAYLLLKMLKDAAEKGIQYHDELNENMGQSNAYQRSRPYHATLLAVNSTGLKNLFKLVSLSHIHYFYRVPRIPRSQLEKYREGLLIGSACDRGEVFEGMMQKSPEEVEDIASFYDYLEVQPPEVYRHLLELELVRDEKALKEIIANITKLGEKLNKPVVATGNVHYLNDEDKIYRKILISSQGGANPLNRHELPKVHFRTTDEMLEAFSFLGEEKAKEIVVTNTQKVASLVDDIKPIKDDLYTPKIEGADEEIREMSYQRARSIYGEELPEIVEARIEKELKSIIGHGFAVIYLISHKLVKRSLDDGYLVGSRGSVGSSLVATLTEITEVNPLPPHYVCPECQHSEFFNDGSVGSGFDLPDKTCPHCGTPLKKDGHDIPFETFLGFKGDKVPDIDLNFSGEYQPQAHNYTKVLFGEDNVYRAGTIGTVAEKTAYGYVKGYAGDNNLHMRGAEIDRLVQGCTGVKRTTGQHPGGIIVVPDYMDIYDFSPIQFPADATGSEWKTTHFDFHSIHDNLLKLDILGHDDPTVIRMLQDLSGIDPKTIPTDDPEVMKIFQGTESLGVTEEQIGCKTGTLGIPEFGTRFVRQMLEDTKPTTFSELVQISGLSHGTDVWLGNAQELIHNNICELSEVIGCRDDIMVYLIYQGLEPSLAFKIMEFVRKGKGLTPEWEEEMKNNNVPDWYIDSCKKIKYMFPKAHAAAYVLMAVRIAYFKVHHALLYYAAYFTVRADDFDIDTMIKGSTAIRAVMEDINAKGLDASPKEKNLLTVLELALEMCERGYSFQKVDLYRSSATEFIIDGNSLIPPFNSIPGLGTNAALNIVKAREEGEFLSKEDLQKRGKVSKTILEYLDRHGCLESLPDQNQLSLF
Summary of the method: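 First, compound is mixed with the reconstituted replication complex and held at room temperature. Next, circular single-stranded M13Gori with nucleotides starts synthesis. Finally, PicoGreen in EDTA halts the reaction and stains double-stranded product for fluorescence reading.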

[8] = target: Tumor susceptibility gene 101 protein (Homo sapiens) (UniProt Q99816); assay: qHTS Validation Assay for Iinhibitors of HIV-1 Budding by Blocking the Interaction of PTAP/TSG101 (AID 485342; calls by dose curve)
Tumor susceptibility gene 101 protein (Homo sapiens), sequence (Q99816 whole entry, looked up, the tested form may be a part): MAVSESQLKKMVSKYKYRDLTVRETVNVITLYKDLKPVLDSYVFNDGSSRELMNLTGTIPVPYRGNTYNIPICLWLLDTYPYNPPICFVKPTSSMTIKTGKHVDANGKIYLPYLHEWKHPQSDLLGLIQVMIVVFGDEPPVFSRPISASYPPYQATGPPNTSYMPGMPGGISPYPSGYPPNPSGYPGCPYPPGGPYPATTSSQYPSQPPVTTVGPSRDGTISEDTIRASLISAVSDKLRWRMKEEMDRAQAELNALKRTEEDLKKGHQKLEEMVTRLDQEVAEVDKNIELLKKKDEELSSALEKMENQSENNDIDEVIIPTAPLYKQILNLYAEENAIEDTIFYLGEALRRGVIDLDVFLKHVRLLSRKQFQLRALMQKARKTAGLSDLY
Summary of the method: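 Binding of a FITC-tagged PTAP-motif peptide (50 nM) to the Tsg101 binding domain (10 uM) is monitored by fluorescence polarization. Compounds are pin-delivered before peptide addition, and incubation runs 20 min at room temperature.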

[9] = qHTS Validation Assay to Find Inhibitors of Chronic Active B-Cell Receptor Signaling (AID 485345; active means well fitted curve in the direction sought with a large enough effect in the main read-out, with a control signal flat, not every such curve was filed as active)
Summary of the method: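 Read-out: ratio of filter-corrected green (IkappaBalpha fusion) to red (native) luciferase signal in doxycycline-induced TMD8 cells after 4 h at 37C. Titration spanned 46 uM–3 nM; Data were normalised to basal cells and 10 uM MG-132 wells.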

[10] = target: Thioredoxin reductase 1, cytoplasmic (Rattus norvegicus) (UniProt O89049); assay: qHTS Assay for Substrates of Mammalian Selenoprotein Thioredoxin Reductase 1 (TrxR1) (AID 488772);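 further: NADPH fluorescence in the first read after selenite addition and not the 8 min delta; series mostly up to about 57 µM; a drop in NADPH fluorescence below the no-compound background marks a TrxR1 substrate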
Thioredoxin reductase 1, cytoplasmic (Rattus norvegicus), sequence (O89049 whole entry, looked up): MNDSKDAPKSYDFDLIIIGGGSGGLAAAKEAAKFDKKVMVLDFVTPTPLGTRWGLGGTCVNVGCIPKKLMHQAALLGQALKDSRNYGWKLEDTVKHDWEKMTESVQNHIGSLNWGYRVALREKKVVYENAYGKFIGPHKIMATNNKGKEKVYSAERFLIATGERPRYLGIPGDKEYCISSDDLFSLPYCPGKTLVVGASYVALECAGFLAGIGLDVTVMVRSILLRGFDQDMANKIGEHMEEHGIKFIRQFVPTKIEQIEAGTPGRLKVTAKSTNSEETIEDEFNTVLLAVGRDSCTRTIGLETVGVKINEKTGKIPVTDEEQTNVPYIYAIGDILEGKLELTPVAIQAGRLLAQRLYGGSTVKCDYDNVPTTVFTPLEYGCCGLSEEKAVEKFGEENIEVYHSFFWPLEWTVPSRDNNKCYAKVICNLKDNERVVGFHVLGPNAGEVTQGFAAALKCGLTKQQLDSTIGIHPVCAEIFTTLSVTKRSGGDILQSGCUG
Summary of the method: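 Quantitative HTS in Tris-HCl buffer at pH 7.5 with EDTA and Tween-20, using rat TrxR1, 400 uM NADPH and 400 uM selenite (final). A fall in initial NADPH fluorescence relative to background marked substrate behaviour.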

[11] = target: Thioredoxin reductase 1, cytoplasmic (Rattus norvegicus) (UniProt O89049); assay: qHTS Assay for Inhibitors of Mammalian Selenoprotein Thioredoxin Reductase 1 (TrxR1) (AID 488773); conditions: Potency: inhibition;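 further: drop in NADPH fluorescence over an 8 min run after selenite addition; series mostly up to about 57 µM; nearly all actives have a fitted effect of over 40% in size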
Summary of the method: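 Steps: enzyme (90 nM) plus NADPH (400 uM final), 5 min at ~22 deg C; compound added, 15 min; selenite (400 uM final) added; fluorescence followed for 8 min. Concentration-response curves derived from the normalized delta values.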

[12] = target: Flap endonuclease 1 (Homo sapiens) (UniProt P39748); assay: qHTS Validation Assay for the Inhibitors of Human Flap endonuclease 1 (FEN1) (AID 488816)
Summary of the method: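 Readings taken at 0 and 15 min after starting the reaction with 50 nM (final) substrate supplied the signal. Compounds had first sat with 10 nM FEN1 reagent for 15 min at room temperature. Values come from Hill-equation concentration-response fits.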

[13] = target: M-phase phosphoprotein 8 (Homo sapiens) (UniProt Q99549); assay: qHTS Validation Assay for Inhibitors for MPP8 Chromodomain Interactions with Methylated Histone Tails (AID 488949);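 further: 50 nM MPP8 with 50 nM peptide preformed then compounds added for 30 min; AlphaScreen signal from MPP8 chromodomain bound to biotinylated H3K9me3 peptide; top concentration of the series differs between compounds; nearly all actives have a fitted effect of over 55% in size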
M-phase phosphoprotein 8 (Homo sapiens), sequence (Q99549 whole entry, looked up): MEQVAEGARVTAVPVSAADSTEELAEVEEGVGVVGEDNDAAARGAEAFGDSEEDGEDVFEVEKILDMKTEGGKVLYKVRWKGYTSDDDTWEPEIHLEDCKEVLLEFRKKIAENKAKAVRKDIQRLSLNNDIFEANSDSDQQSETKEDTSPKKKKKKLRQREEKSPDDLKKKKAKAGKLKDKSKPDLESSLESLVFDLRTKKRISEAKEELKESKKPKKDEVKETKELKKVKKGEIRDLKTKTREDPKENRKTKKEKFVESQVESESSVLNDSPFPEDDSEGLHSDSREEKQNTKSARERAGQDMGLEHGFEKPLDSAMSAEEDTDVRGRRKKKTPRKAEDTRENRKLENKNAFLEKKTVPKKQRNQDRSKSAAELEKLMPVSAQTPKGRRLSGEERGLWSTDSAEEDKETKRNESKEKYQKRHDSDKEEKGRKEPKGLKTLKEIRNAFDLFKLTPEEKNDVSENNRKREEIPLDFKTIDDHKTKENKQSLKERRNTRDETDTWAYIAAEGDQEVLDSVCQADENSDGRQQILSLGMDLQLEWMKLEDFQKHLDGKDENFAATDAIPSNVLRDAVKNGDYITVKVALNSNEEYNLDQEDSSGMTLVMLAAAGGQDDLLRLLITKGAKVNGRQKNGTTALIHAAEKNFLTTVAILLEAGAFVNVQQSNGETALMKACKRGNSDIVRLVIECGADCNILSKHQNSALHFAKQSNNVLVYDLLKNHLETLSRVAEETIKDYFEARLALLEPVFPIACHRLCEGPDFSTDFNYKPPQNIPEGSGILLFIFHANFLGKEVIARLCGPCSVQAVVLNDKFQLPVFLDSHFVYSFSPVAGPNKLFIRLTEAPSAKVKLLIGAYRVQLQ
Summary of the method: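 50 nM MPP8 + 50 nM b-H3K9me3 peptide, PBS pH 7.4/0.01% Tween-20, 30 min RT; + cpd 30 min RT; + AlphaScreen donor/Ni-chelate acceptor beads 10 ug/mL final, 30 min dark; luminescence read.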

[14] = target: Methanococcus maripaludis chaperonin (MmCpn) (UniProt Q6LX38); assay: High-Throughput Screening for Modulators of Cytosolic Chaperonin Activity: MmCpn Primary Screen (AID 488978);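 further: 50 nM MmCpn enzyme hydrolysing 30 µM ATP at 37 °C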
Methanococcus maripaludis chaperonin (MmCpn), sequence (Q6LX38 1-543): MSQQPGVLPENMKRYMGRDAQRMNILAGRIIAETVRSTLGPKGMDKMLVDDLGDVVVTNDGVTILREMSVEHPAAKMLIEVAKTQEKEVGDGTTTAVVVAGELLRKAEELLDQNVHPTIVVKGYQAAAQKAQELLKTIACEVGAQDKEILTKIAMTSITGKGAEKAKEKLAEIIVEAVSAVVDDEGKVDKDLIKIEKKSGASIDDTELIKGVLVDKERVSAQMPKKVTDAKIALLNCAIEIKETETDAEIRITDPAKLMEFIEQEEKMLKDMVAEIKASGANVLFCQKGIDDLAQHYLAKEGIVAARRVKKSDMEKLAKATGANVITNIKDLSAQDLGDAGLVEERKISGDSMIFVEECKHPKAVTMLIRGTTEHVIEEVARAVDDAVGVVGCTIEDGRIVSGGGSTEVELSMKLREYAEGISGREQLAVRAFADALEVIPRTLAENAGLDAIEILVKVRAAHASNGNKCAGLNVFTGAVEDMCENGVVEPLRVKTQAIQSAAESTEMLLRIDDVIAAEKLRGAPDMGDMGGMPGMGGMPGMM
Summary of the method: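 Steps: chaperonin 50 nM final; add compound, 5 min RT; start with ATP, 30 uM final; hold 10 min at 37C; add ADP Transcreener HTRF reagent, 5 min; read ex 320, em 590 and 665 nm.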

[15] = Quantitative high throughput screen for delayed death inhibitors of the malarial parasite plastid, 96 hour incubation (AID 488745);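 further: luciferase-expressing P. falciparum in erythrocytes at 2% hematocrit and 0.1% parasitemia; series mostly up to about 29 µM; nearly all actives have a fitted effect of over 70% in size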
Summary of the method: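 Growth of reporter-bearing P. falciparum in red cells is measured after 96 h with compound, covering two erythrocytic cycles. Luminescence from the integrated luciferase serves as the growth signal.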

[16] = Quantitative high throughput screen for delayed death inhibitors of the malarial parasite plastid, 48 hour incubation (AID 488752); further: nearly all actives have a fitted effect of over 65% in size
Summary of the method: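 One parasite generation (48 h, 37 C, 5% CO2) of luciferase-reporter P. falciparum in erythrocytes is run with test compound; decreased luminescence indicates inhibited growth.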

[17] = target: Beta-2 adrenergic receptor (Homo sapiens) (UniProt P07550); assay: qHTS validation assay of beta-arrestin-biased ligands of beta2-adrenergic receptor (AID 485366)
Beta-2 adrenergic receptor (Homo sapiens), sequence (P07550 whole entry, looked up): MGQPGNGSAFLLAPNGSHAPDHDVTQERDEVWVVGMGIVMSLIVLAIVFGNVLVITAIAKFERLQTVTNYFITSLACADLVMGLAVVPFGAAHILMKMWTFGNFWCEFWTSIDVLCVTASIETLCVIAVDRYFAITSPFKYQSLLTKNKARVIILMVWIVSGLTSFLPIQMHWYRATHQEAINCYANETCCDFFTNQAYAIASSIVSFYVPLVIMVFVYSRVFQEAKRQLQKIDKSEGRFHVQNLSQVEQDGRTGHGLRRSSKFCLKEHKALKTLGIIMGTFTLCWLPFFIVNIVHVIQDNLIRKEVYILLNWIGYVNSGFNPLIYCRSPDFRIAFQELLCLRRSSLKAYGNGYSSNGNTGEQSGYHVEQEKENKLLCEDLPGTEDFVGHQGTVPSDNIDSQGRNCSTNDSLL
Summary of the method: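 Values derive from curve-fitted %Activity of a luminescent beta-arrestin recruitment reporter; compounds tested up to 46 microM on Tango cells for 18 hr at 37 degrees C, 5% CO2.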

[18] = target: Chromobox protein homolog 1 (Homo sapiens) (UniProt P83916); assay: qHTS Validation Assay for Inhibitors of HP1-beta Chromodomain Interactions with Methylated Histone Tails (AID 488953);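 further: loss of AlphaScreen luminescence from HP1-beta binding biotinylated H3K9me3 peptide; series mostly up to about 110 µM; nearly all actives have a fitted effect of over 50% in size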
Chromobox protein homolog 1 (Homo sapiens), sequence (P83916 whole entry, looked up): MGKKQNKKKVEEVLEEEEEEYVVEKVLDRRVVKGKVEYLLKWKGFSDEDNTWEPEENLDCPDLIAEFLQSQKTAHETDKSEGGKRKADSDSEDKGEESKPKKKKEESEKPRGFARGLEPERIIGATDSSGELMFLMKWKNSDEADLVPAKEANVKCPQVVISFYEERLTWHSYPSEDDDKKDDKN
Summary of the method: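 Measured as loss of AlphaScreen luminescence from streptavidin donor and nickel acceptor beads (10 ug/mL final) bridging HP1-beta and biotin-H3(1-18)K9me3, each 50 nM. Compounds met the preassembled complex for 30 min at RT.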

[19] = target: ATP-dependent 6-phosphofructokinase (Trypanosoma brucei brucei) (UniProt O15648); assay: qHTS Validation Assay to Find Inhibitors of T. brucei phosphofructokinase (AID 485368)
Summary of the method: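 Enzyme reaction in triethanolamine buffer pH 8.0 with 5 mM MgCl2, 0.01% Tween20 and 0.1% BSA; PFK 1.25 nM, F6P 0.5 mM, ATP 0.1 mM, 45 min RT. ADP quantified by ADP-Glo.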

Measured: Potency

Cn1cc(C(F)(F)F)nc1-c1ccc(OCC(O)CNCCOc2ccc(O)c(C(N)=O)c2)cc1 (stereo not drawn)
not listed: [15] | [16] | [17] | [18] | [19]
inactive: all other assays above

CCSC(=N)N
not listed: [17] | [18] | [19]
inactive: all other assays above

O=C(c1ccc2c(c1)OCCO2)N1CCCCC1
not listed: [16] | [19]
inactive: all other assays above

NC(C(=O)N[C@@H]1C(=O)N2C(C(=O)O)=C(Cl)CS[C@H]12)c1ccccc1 (stereo partly drawn)
not listed: [16] | [18] | [19]
inactive: all other assays above

CC(=O)C(C)=O
not listed: [9] | [10] | [16] | [18]
inactive: all other assays above

Cn1c(=O)c2[nH]c(-c3ccc(S(=O)(=O)O)cc3)nc2n(C)c1=O
not listed: [9]
inactive: all other assays above

CC(=O)O[C@H]1CC2(C)[C@@H](C[C@@H](O)[C@H]3[C@@]4(C)CC[C@@H](O)[C@@H](C)[C@@H]4CC[C@@]32C)C1=C(CCC=C(C)C)C(=O)O (stereo partly drawn)
not listed: [16] | [19]
inactive: all other assays above
